SMILES strings stand for the structures. Inconclusive results are not listed. A call without a number means that no potency is given here. Activity calls are given as the source filed them. Calls follow the shape of the dose curve; as a rule, active = well fitted inhibition curve with a large enough effect; inconclusive = small, poorly fitted or top-dose-only effect; inactive = flat fitted curve, though single readings scatter.

Sequence of Glutathione peroxidase 1 (Homo sapiens) (P07203 whole entry, looked up): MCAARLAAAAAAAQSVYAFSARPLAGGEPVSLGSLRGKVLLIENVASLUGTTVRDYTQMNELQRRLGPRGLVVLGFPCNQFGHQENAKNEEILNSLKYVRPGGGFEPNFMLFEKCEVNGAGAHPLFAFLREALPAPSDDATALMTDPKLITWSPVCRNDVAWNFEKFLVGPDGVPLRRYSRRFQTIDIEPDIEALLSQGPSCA

The target of the assay is Glutathione peroxidase 1 (Homo sapiens) (UniProt P07203). Put plainly: Primary qHTS Assay for Inhibitors of Recombinant Selenoprotein Glutathione Peroxidase 1 (GPX1) (AID 1845191). Also: nearly all actives have a fitted effect of over 65% in size. The conditions noted are these: recombinant GPX1, GR-coupled NADPH fluorescence, 15 min; series mostly up to 48.8 µM. The method, boiled down:
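Recombinant GPX1 (10 nM final) was preincubated with compound for 30 min at room temperature, then reacted with 1 mM GSH, 0.5 mM CHP, 0.5 mM NADPH and 100 nM glutathione reductase; NADPH fluorescence (340/450 nm) was read at 0 and 15 min.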
As to `C=C1CCC2C(C)(C)CC(=O)CC2(C)C1CCC(C)CCOC(C)=O` (stereo not given), the Potency result was “inactive”.

With `COc1c2c(c(C)c3c1C(=O)OC3)O[C@@]1(C)C[C@@H](O)[C@]34O[C@](OC)(CC[C@]3(C)[C@H]1C2)OC4(C)C`, the Potency result was “inactive”.

For the compound `COc1c(C)c(C(=O)c2ccc(N)c(C(=O)O)c2)n2ccccc12`, the Potency entry is “inactive”.

For `CC[C@H]1OC(=O)[C@H](C)[C@@H](OC2C[C@@](C)(OC)[C@@H](O)[C@H](C)O2)[C@H](C)[C@@H](OC2O[C@H](C)C[C@H](NC)[C@H]2O)[C@](C)(O)C[C@@H](C)CN(C)[C@H](C)[C@@H](O)[C@]1(C)O` (stereo not given in full), the Potency entry is “inactive”.

`C=CC1C(O[C@@H]2O[C@H](CO)[C@@H](O)[C@H](O)[C@H]2O)OC=C(C(=O)OC)C1Cc1nccc2c1[nH]c1ccccc12` (stereo not given in full): the Potency result is “inactive”.

Turning to `CCC(=O)O[C@]1(C(=O)CCl)[C@@H](C)C[C@H]2[C@@H]3C[C@H](F)C4=CC(=O)C=C[C@]4(C)[C@@]3(F)[C@@H](O)C[C@@]21C`, the Potency result is “inactive”.

With `CC1=CC(=O)OC(C)(CC(C)(O)C(=O)O)C1` (stereo not given), the Potency result was “inactive”.

For the compound `CC1(CO)CC[C@]2(C(=O)O[C@@H]3O[C@H](CO)[C@@H](O)[C@H](O)[C@H]3O)CC[C@]3(C)C(=CCC4[C@@]5(C)CC[C@H](O[C@@H]6O[C@H](C(=O)O)[C@@H](O)[C@H](O)[C@H]6O)C(C)(C)C5CC[C@]43C)C2C1` (stereo not given in full), the Potency result is “inactive”.

For the compound `COCC(=O)N1CCc2cc(-c3csc(NC(=O)c4cc(OC)cc(OC)c4)n3)ccc21`, the Potency result is “inactive”.

On to `COC(=O)[C@]12C(=O)C(C)=C(O)[C@@]1(C)C(C)=CC1[C@@]34CC[C@@H](OC(C)=O)C(C)(C)C3[C@H](C[C@]12C)OC4=O` (stereo not given in full), for which the Potency entry is “inactive”.

These data come from PubChem BioAssay (NCATS).
